# ± gives the standard deviation.
# Tested on: OVCAR-3-derived ovarian cancer stem-like cells (spheroids)
# Test: cell growth relative to untreated control; higher = more growth (less inhibition)
# Conditions: 2.29 µM; 96 h
# In short: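 Viability of stem-like cells from OVCAR-3 spheroids was assessed with TOX8 resazurin fluorescence at ex 560/em 590 nm. The cells had been trypsin-dissociated, seeded at 50,000 cells/mL in stem cell medium in ultra-low attachment 96-well plates and preincubated 24 h, then treated with compounds at 2.29 uM for 96 h at 37°C, 5% CO2, in 4 replicate wells, with fluorescence read after 4 h. Results were converted to percent growth against untreated wells after blank subtraction and Grubbs outlier removal.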
row,SMILES,cell growth [%]
1,Oc1cccc2cccnc12,80.4 ± 14
2,COC(=O)C1=C(C(=O)OC)SC2(S1)C(C(=O)OC)=C(C(=O)OC)Sc1c2ssc1=O,60.2 ± 8.6
3,Cc1c(N)nc([C@H](CC(N)=O)NC[C@H](N)C(N)=O)nc1C(=O)N[C@H](C(=O)N[C@H](C)[C@@H](O)[C@H](C)C(=O)N[C@H](C(=O)NCCc1nc(-c2nc(C(=O)NCCC[S+](C)C)cs2)cs1)[C@@H](C)O)[C@@H](OC1OC(CO)C(O)C(O)C1OC1OC(CO)C(O)C(OC(N)=O)C1O)c1cnc[nH]1 (some centres not stated),53 ± 10
4,CC1=C(N2CC2)C(=O)c2nc3n(c2C1=O)CCC3OC(=O)CCl (configuration not stated),65.2 ± 6.7
5,CC(=O)O[C@@H]1C[C@H]2O[C@@H]3C=C(C)CC[C@]3(C)[C@]1(C)[C@]21CO1,48.5 ± 11
6,C1COCCN1.S=C(S)N1CCOCC1,63.4 ± 11
7,CCC(=O)OC1CCn2c1nc1c2C(=O)C(C)=C(N2CC2)C1=O (configuration not stated),130 ± 34
8,O=C([CH-]C(=O)C(F)(F)F)c1ccccc1.O=C([CH-]C(=O)C(F)(F)F)c1ccccc1.O=C([CH-]C(=O)C(F)(F)F)c1ccccc1.O=C([CH-]C(=O)C(F)(F)F)c1ccccc1.[Eu+3].c1ccncc1,104 ± 18
9,C[n+]1ccc(-c2cc[n+](C)cc2)cc1,101 ± 11
10,CCOC(=O)NC1=C(N2CC2)C(=O)C(NC(=O)OCC)=C(N2CC2)C1=O,50.1 ± 9.1
11,CC(=O)OC1C(O)C(C)OC(OC2C(OC(=O)C3CCC4C(C3)OC3(CC(OC(=O)/C=C/c5ccccc5)C(C)CO3)C43CO3)OC(C)C(O)C2OC(C)=O)C1O (configuration not stated),5.3 ± 3.2
12,CO[C@@H]1[C@H](O)C[C@@H](O[C@@H]2C[C@H](Oc3cc4cc5c(c(O)c4c(O)c3C)C(=O)[C@@H](O[C@H]3C[C@@H](O[C@H]4C[C@@H](O[C@H]6C[C@](C)(O)[C@@H](OC(C)=O)[C@H](C)O6)[C@H](O)[C@@H](C)O4)[C@H](O)[C@@H](C)O3)[C@H]([C@H](OC)C(=O)[C@@H](O)[C@@H](C)O)C5)O[C@H](C)[C@@H]2OC(C)=O)O[C@@H]1C,12.5 ± 3.1

# Source: the supplement of paper PMC3484114
